Results filed as inconclusive are left out. A call without a number means that no potency is given here. Active and inactive are the calls of the source. The call rests on the fitted dose curve; in most records, active means well fitted inhibition curve with a large enough effect; inconclusive means small, poorly fitted or top-dose-only effect; inactive means flat fitted curve, though single readings scatter.
Key:
Assay in all cases: qHTS profiling for inhibitors of Plasmodium falciparum proliferation (AID 504749); further: nearly all actives have a fitted effect of over 60% in size
Conditions in all cases: P. falciparum in erythrocytes, SYBR Green DNA, 72 h; series mostly up to 28.7 µM
CP217 = system: CP217
Summary of the method: (§1)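 Fluorescence of SYBR Green-bound parasite DNA, read at 485/535 nm, served as the growth measure. Infected erythrocytes were cultured with compound 72 h; artemisinin (0.29 uM) and DMSO wells defined the normalization range.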

CP237 = system: CP237
Summary of the method: as §1

CP238 = system: CP238
Summary of the method: as §1

CP247 = system: CP247
Summary of the method: as §1

CP250 = system: CP250
Summary of the method: as §1

CP252 = system: CP252
Summary of the method: as §1

CP256 = system: CP256
Summary of the method: as §1

CP260 = system: CP260
Summary of the method: as §1

CP262 = system: CP262
Summary of the method: as §1

CP265 = system: CP265
Summary of the method: as §1
Potency means the concentration at half of the fitted maximal effect.

CCCNC(=O)NS(=O)(=O)c1ccc(Cl)cc1
Potency (CP217): inactive | Potency (CP237): inactive | outcome (CP238): inactive | Potency (CP247): inactive | outcome (CP250): inactive | outcome (CP252): inactive | outcome (CP256): inactive | outcome (CP260): inactive | outcome (CP262): inactive | Potency (CP265): inactive

COc1ccc(Cc2nccc3cc(OC)c(OC)cc23)cc1OC
Potency (CP217): inactive | Potency (CP237): inactive | outcome (CP238): inactive | outcome (CP250): inactive | outcome (CP252): inactive | outcome (CP256): inactive | outcome (CP260): inactive | outcome (CP262): inactive | Potency (CP265): inactive

CC/C(=C(\c1ccccc1)c1ccc(OCCN(C)C)cc1)c1ccccc1
Potency (CP217): 11.2 µM (active) | outcome (CP262): inactive

COc1ccccc1N1CCN(CCCNc2cc(=O)n(C)c(=O)n2C)CC1
Potency (CP217): inactive | Potency (CP237): inactive | outcome (CP238): inactive | Potency (CP247): inactive | outcome (CP250): inactive | outcome (CP252): inactive | outcome (CP256): inactive | outcome (CP260): inactive | outcome (CP262): inactive | Potency (CP265): inactive

CCN(CC)CCOC(=O)c1ccc(N)cc1
Potency (CP217): inactive | Potency (CP237): inactive | outcome (CP238): inactive | Potency (CP247): inactive | outcome (CP250): inactive | outcome (CP252): inactive | outcome (CP256): inactive | outcome (CP260): inactive | outcome (CP262): inactive | Potency (CP265): inactive

CC1(C)O[C@H]2C[C@@H]3[C@H]4CCC5=CC(=O)C=C[C@]5(C)[C@@]4(F)[C@@H](O)C[C@]3(C)[C@]2(C(=O)CO)O1
Potency (CP217): inactive | Potency (CP237): inactive | outcome (CP238): inactive | Potency (CP247): inactive | outcome (CP250): inactive | outcome (CP252): inactive | outcome (CP256): inactive | outcome (CP260): inactive | outcome (CP262): inactive | Potency (CP265): inactive

CC(=O)N[C@@H](CS)C(=O)O
Potency (CP217): inactive | Potency (CP237): inactive | outcome (CP238): inactive | Potency (CP247): inactive | outcome (CP250): inactive | outcome (CP252): inactive | outcome (CP256): inactive | outcome (CP260): inactive | outcome (CP262): inactive | Potency (CP265): inactive

CCN(CC)CCNC(=O)c1ccc(N)cc1
Potency (CP217): inactive | Potency (CP237): inactive | outcome (CP238): inactive | Potency (CP247): inactive | outcome (CP250): inactive | outcome (CP252): inactive | outcome (CP256): inactive | outcome (CP260): inactive | outcome (CP262): inactive | Potency (CP265): inactive

O=C(NCCN1CCOCC1)c1ccc(Cl)cc1
Potency (CP217): inactive | Potency (CP237): inactive | outcome (CP238): inactive | Potency (CP247): inactive | outcome (CP250): inactive | outcome (CP252): inactive | outcome (CP256): inactive | outcome (CP260): inactive | outcome (CP262): inactive | Potency (CP265): inactive

CC(=O)c1ccc(S(=O)(=O)NC(=O)NC2CCCCC2)cc1
Potency (CP217): inactive | Potency (CP237): inactive | outcome (CP238): inactive | Potency (CP247): inactive | outcome (CP250): inactive | outcome (CP252): inactive | outcome (CP256): inactive | outcome (CP260): inactive | outcome (CP262): inactive | Potency (CP265): inactive

O=C1Nc2ccc(Cl)cc2C(C#CC2CC2)(C(F)(F)F)O1 (stereo unspecified)
Potency (CP217): inactive | Potency (CP237): inactive | outcome (CP238): inactive | Potency (CP247): inactive | outcome (CP250): inactive | outcome (CP252): inactive | outcome (CP256): inactive | outcome (CP260): inactive | outcome (CP262): inactive | Potency (CP265): inactive

Cc1cccc(C)c1OCC(C)N (stereo unspecified)
Potency (CP217): inactive | Potency (CP237): 6.31 µM (active) | outcome (CP238): inactive | Potency (CP247): inactive | outcome (CP250): inactive | outcome (CP252): inactive | outcome (CP256): inactive | outcome (CP260): inactive | outcome (CP262): inactive

CC(=O)CCCCn1c(=O)c2c(ncn2C)n(C)c1=O
Potency (CP217): inactive | Potency (CP237): inactive | outcome (CP238): inactive | Potency (CP247): inactive | outcome (CP250): inactive | outcome (CP252): inactive | outcome (CP256): inactive | outcome (CP260): inactive | outcome (CP262): inactive | Potency (CP265): inactive

NCCS
Potency (CP217): inactive | Potency (CP237): inactive | outcome (CP238): inactive | Potency (CP247): inactive | outcome (CP250): inactive | outcome (CP252): inactive | outcome (CP256): inactive | outcome (CP260): inactive | outcome (CP262): inactive | Potency (CP265): inactive

NC(N)=Nc1nc(CSCC/C(N)=N/S(N)(=O)=O)cs1
Potency (CP217): inactive | Potency (CP237): inactive | outcome (CP238): inactive | Potency (CP247): inactive | outcome (CP250): inactive | outcome (CP252): inactive | outcome (CP256): inactive | outcome (CP260): inactive | outcome (CP262): inactive | Potency (CP265): inactive

CCCCCN(C)CCC(O)(P(=O)(O)O)P(=O)(O)O
Potency (CP217): inactive | Potency (CP237): inactive | outcome (CP238): inactive | Potency (CP247): inactive | outcome (CP250): inactive | outcome (CP252): inactive | outcome (CP256): inactive | outcome (CP260): inactive | outcome (CP262): inactive | Potency (CP265): inactive

O=C1NC(=O)C(c2ccccc2)(c2ccccc2)N1
Potency (CP217): inactive | Potency (CP237): inactive | outcome (CP238): inactive | Potency (CP247): inactive | outcome (CP250): inactive | outcome (CP252): inactive | outcome (CP256): inactive | outcome (CP260): inactive | outcome (CP262): inactive | Potency (CP265): inactive

CCOC(=O)O[C@]1(C(=O)OCCl)CC[C@@H]2[C@H]3CCC4=CC(=O)C=C[C@]4(C)[C@@H]3[C@@H](O)C[C@@]21C
Potency (CP217): inactive | Potency (CP237): inactive | outcome (CP238): inactive | Potency (CP247): inactive | outcome (CP250): inactive | outcome (CP252): inactive | outcome (CP256): inactive | outcome (CP260): inactive | outcome (CP262): inactive | Potency (CP265): inactive

O=C1NCC2(CCN(CCc3ccccc3)CC2)O1
Potency (CP217): inactive | Potency (CP237): inactive | outcome (CP238): inactive | Potency (CP247): inactive | outcome (CP250): inactive | outcome (CP252): inactive | outcome (CP256): inactive | outcome (CP262): inactive | Potency (CP265): inactive

Cc1cnc(C(=O)O)c[n+]1[O-]
Potency (CP217): inactive | Potency (CP237): inactive | outcome (CP238): inactive | Potency (CP247): inactive | outcome (CP250): inactive | outcome (CP252): inactive | outcome (CP256): inactive | outcome (CP262): inactive | Potency (CP265): inactive

C[C@@H](O)[C@H]1C(=O)N2C(C(=O)O)=C(S[C@@H]3CN[C@H](C(=O)N(C)C)C3)[C@H](C)[C@H]12
Potency (CP217): inactive | Potency (CP237): inactive | outcome (CP238): inactive | Potency (CP247): inactive | outcome (CP250): inactive | outcome (CP252): inactive | outcome (CP256): inactive | outcome (CP260): inactive | outcome (CP262): inactive | Potency (CP265): inactive

CCN(CC)C(=O)c1ccc(O)c(OC)c1
Potency (CP217): inactive | Potency (CP237): inactive | outcome (CP238): inactive | Potency (CP247): inactive | outcome (CP250): inactive | outcome (CP252): inactive | outcome (CP256): inactive | outcome (CP260): inactive | outcome (CP262): inactive | Potency (CP265): inactive

C[N+](C)(C)CCCCCC[N+](C)(C)C
Potency (CP217): inactive | Potency (CP237): inactive | outcome (CP238): inactive | Potency (CP247): inactive | outcome (CP250): inactive | outcome (CP252): inactive | outcome (CP256): inactive | outcome (CP260): inactive | outcome (CP262): inactive | Potency (CP265): inactive

Clc1ccc(Cn2c(CN3CCCC3)nc3ccccc32)cc1
Potency (CP217): inactive | outcome (CP238): inactive | Potency (CP247): inactive | outcome (CP250): inactive | outcome (CP252): inactive | outcome (CP256): inactive | outcome (CP262): inactive | Potency (CP265): inactive

O=C(O)c1c(Cl)c(Cl)c(Cl)c(Cl)c1-c1c2cc(I)c(=O)c(I)c-2oc2c(I)c(O)c(I)cc12
Potency (CP217): inactive | Potency (CP237): inactive | outcome (CP238): inactive | Potency (CP247): inactive | outcome (CP250): inactive | outcome (CP252): inactive | outcome (CP256): inactive | outcome (CP260): inactive | outcome (CP262): inactive | Potency (CP265): inactive

O=C(O)c1cc(-c2ccccc2)nc2ccccc12
Potency (CP217): inactive | Potency (CP237): inactive | outcome (CP238): inactive | Potency (CP247): inactive | outcome (CP250): inactive | outcome (CP252): inactive | outcome (CP256): inactive | outcome (CP260): inactive | outcome (CP262): inactive | Potency (CP265): inactive

CCN1CCC[C@H]1CNC(=O)c1cc(S(N)(=O)=O)ccc1OC
Potency (CP217): inactive | Potency (CP237): inactive | outcome (CP238): inactive | Potency (CP247): inactive | outcome (CP250): inactive | outcome (CP252): inactive | outcome (CP256): inactive | outcome (CP260): inactive | outcome (CP262): inactive | Potency (CP265): inactive

CC1=C(/C=C/C(C)=C/C=C/C(C)=C/C(=O)Nc2ccc(O)cc2)C(C)(C)CCC1
Potency (CP247): 7.94 µM (active) | outcome (CP256): inactive

CC(=O)O[C@]1(C(C)=O)CC[C@H]2[C@@H]3C=C(Cl)C4=CC(=O)[C@@H]5C[C@@H]5[C@]4(C)[C@H]3CC[C@@]21C
outcome (CP238): inactive | Potency (CP247): inactive | outcome (CP250): inactive | outcome (CP252): inactive | Potency (CP265): inactive

CN(C)CCC(c1ccccc1)c1ccccn1 (stereo unspecified)
Potency (CP217): inactive | Potency (CP237): inactive | outcome (CP238): inactive | Potency (CP247): inactive | outcome (CP250): inactive | outcome (CP252): inactive | outcome (CP256): inactive | outcome (CP260): inactive | outcome (CP262): inactive | Potency (CP265): 12.6 µM (active)

O=C(O)Cc1cccc2ccccc12
Potency (CP217): inactive | Potency (CP237): inactive | outcome (CP238): inactive | Potency (CP247): inactive | outcome (CP250): inactive | outcome (CP252): inactive | outcome (CP256): inactive | outcome (CP260): inactive | outcome (CP262): inactive | Potency (CP265): inactive

O=c1[nH]cnc2c1ncn2[C@H]1CC[C@@H](CO)O1
Potency (CP217): inactive | Potency (CP237): inactive | outcome (CP238): inactive | Potency (CP247): inactive | outcome (CP250): inactive | outcome (CP252): inactive | outcome (CP256): inactive | outcome (CP262): inactive
